# Measured values: the supplement of paper PMC9794691
# Legend:
# Assay in all cases: area under confluence curve of osimertinib + compound combination regimen (DTP regrowth); compare to osimertinib-only DTP control AUC of the same experiment (AUC (confluence x time, arbitrary))
# [1] = tested on: H1975; settings: test compound dose 1000 nM
# Procedure, shortened: (§1)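 The area under the IncuCyte confluence–time curve, calculated in Prism and taken as the median of triplicates where available, is the value reported. It was measured in EGFR-mutant NSCLC lines that received the EGFR inhibitor either alone, followed by a test compound, or together with a fixed-dose test compound until the persister stage (10–21 days) and then drug-free medium. Medium was refreshed every 3–4 days until the inhibitor-only wells were confluent again.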
# [2] = tested on: HCC2279; settings: test compound dose 1000 nM
# Procedure, shortened: as §1
# [3] = tested on: HCC2935; settings: test compound dose 1000 nM
# Procedure, shortened: as §1
# [4] = tested on: HCC4006; settings: test compound dose 1000 nM
# Procedure, shortened: as §1
# [5] = tested on: HCC827; settings: test compound dose 1000 nM
# Procedure, shortened: as §1
# [6] = tested on: II-18; settings: test compound dose 1000 nM
# Procedure, shortened: as §1
# [7] = tested on: PC9
# Procedure, shortened: as §1
# [8] = dosing schedule: sequential, osimertinib-only DTP control AUC in same experiment: 22968, DMSO control AUC in same experiment: 15857
# [9] = dosing schedule: upfront, osimertinib-only DTP control AUC in same experiment: 27164, DMSO control AUC in same experiment: 15857
# [10] = dosing schedule: sequential, osimertinib-only DTP control AUC in same experiment: 26096, DMSO control AUC in same experiment: 14404
# [11] = dosing schedule: upfront, osimertinib-only DTP control AUC in same experiment: 33120, DMSO control AUC in same experiment: 14404
# [12] = dosing schedule: sequential, osimertinib-only DTP control AUC in same experiment: 22314, DMSO control AUC in same experiment: 19215
# [13] = dosing schedule: upfront, osimertinib-only DTP control AUC in same experiment: 29846, DMSO control AUC in same experiment: 19215
# [14] = dosing schedule: sequential, osimertinib-only DTP control AUC in same experiment: 12791, DMSO control AUC in same experiment: 18415
# [15] = dosing schedule: upfront, osimertinib-only DTP control AUC in same experiment: 17269, DMSO control AUC in same experiment: 18415
# [16] = dosing schedule: sequential, osimertinib-only DTP control AUC in same experiment: 15330, DMSO control AUC in same experiment: 21320
# [17] = dosing schedule: upfront, osimertinib-only DTP control AUC in same experiment: 20798, DMSO control AUC in same experiment: 21320
# [18] = dosing schedule: sequential, osimertinib-only DTP control AUC in same experiment: 8624, DMSO control AUC in same experiment: 11834
# [19] = dosing schedule: upfront, osimertinib-only DTP control AUC in same experiment: 10856, DMSO control AUC in same experiment: 11834
# [20] = test compound dose 1000 nM, dosing schedule: sequential, osimertinib-only DTP control AUC in same experiment: 10968, DMSO control AUC in same experiment: 21594
# [21] = test compound dose 1000 nM, dosing schedule: upfront, osimertinib-only DTP control AUC in same experiment: 17834, DMSO control AUC in same experiment: 21594
smiles,measurement,setting,value
C[C@@H](Oc1cc(-c2cnn(C3CCNCC3)c2)cnc1N)c1c(Cl)ccc(F)c1Cl [Crizotinib] + C=CC(=O)Nc1cc(Nc2nccc(-c3cn(C)c4ccccc34)n2)c(OC)cc1N(C)CCN(C)C [osimertinib],area under confluence curve,[1]; [8],9770
same,area under confluence curve,[1]; [9],9330
same,area under confluence curve,[2]; [10],23100
same,area under confluence curve,[2]; [11],32900
same,area under confluence curve,[3]; [12],21400
same,area under confluence curve,[3]; [13],33400
same,area under confluence curve,[4]; [14],12500
same,area under confluence curve,[4]; [15],13000
same,area under confluence curve,[5]; [16],10400
same,area under confluence curve,[5]; [17],15000
same,area under confluence curve,[6]; [18],1450
same,area under confluence curve,[6]; [19],10800
same,area under confluence curve,"[7]; test compound dose 1000 nM, dosing schedule: sequential, osimertinib-only DTP control AUC in same experiment: 15001, DMSO control AUC in same experiment: 22064",8360
same,area under confluence curve,"[7]; test compound dose 1000 nM, dosing schedule: upfront, osimertinib-only DTP control AUC in same experiment: 24924, DMSO control AUC in same experiment: 22064",7510
NC(=O)Nc1cc(-c2cccc(F)c2)sc1C(=O)N[C@H]1CCCNC1 + C=CC(=O)Nc1cc(Nc2nccc(-c3cn(C)c4ccccc34)n2)c(OC)cc1N(C)CCN(C)C [osimertinib],area under confluence curve,"[7]; test compound dose 5 nM, dosing schedule: sequential, osimertinib-only DTP control AUC in same experiment: 7760, DMSO control AUC in same experiment: 29563",4940
same,area under confluence curve,"[7]; test compound dose 5 nM, dosing schedule: upfront, osimertinib-only DTP control AUC in same experiment: 11798, DMSO control AUC in same experiment: 29563",9410
Cc1cc2cc(C(=O)c3cnn(-c4cnc(Oc5c(F)cccc5F)cc4C)c3N)[nH]c2cc1NS(C)(=O)=O + C=CC(=O)Nc1cc(Nc2nccc(-c3cn(C)c4ccccc34)n2)c(OC)cc1N(C)CCN(C)C [osimertinib],area under confluence curve,[7]; [20],7640
same,area under confluence curve,[7]; [21],9050
CN1CCN(c2nc(C3=C(c4c[nH]c5ccccc45)C(=O)NC3=O)c3ccccc3n2)CC1 [Sotrastaurin] + C=CC(=O)Nc1cc(Nc2nccc(-c3cn(C)c4ccccc34)n2)c(OC)cc1N(C)CCN(C)C [osimertinib],area under confluence curve,"[7]; test compound dose 1000 nM, dosing schedule: sequential, osimertinib-only DTP control AUC in same experiment: 10175, DMSO control AUC in same experiment: 27958",9060
same,area under confluence curve,"[7]; test compound dose 1000 nM, dosing schedule: upfront, osimertinib-only DTP control AUC in same experiment: 16134, DMSO control AUC in same experiment: 27958",10800
COc1nn(C)cc1Nc1nccc(-c2c[nH]c3c(NC(=O)[C@@H](C)N4CCN(C)CC4)cccc23)n1 + C=CC(=O)Nc1cc(Nc2nccc(-c3cn(C)c4ccccc34)n2)c(OC)cc1N(C)CCN(C)C [osimertinib],area under confluence curve,[1]; [8],19800
same,area under confluence curve,[1]; [9],18200
same,area under confluence curve,[2]; [10],23400
same,area under confluence curve,[2]; [11],31200
same,area under confluence curve,[3]; [12],20700
same,area under confluence curve,[3]; [13],31500
same,area under confluence curve,[4]; [14],12900
same,area under confluence curve,[4]; [15],18700
same,area under confluence curve,[5]; [16],10400
same,area under confluence curve,[5]; [17],15000
same,area under confluence curve,[6]; [18],1310
same,area under confluence curve,[6]; [19],1640
same,area under confluence curve,[7]; [20],8030
same,area under confluence curve,[7]; [21],15000
Cc1onc(C(=O)N2CCN(C(c3ccc(Cl)cc3)c3ccc(Cl)cc3)CC2)c1[N+](=O)[O-] + C=CC(=O)Nc1cc(Nc2nccc(-c3cn(C)c4ccccc34)n2)c(OC)cc1N(C)CCN(C)C [osimertinib],area under confluence curve,"[7]; test compound dose 1000 nM, dosing schedule: sequential, osimertinib-only DTP control AUC in same experiment: 8716, DMSO control AUC in same experiment: 45737",823
same,area under confluence curve,"[7]; test compound dose 1000 nM, dosing schedule: upfront, osimertinib-only DTP control AUC in same experiment: 11096, DMSO control AUC in same experiment: 45737",19300
COc1cc(CCc2cc(NC(=O)c3ccc(N4CC(C)NC(C)C4)cc3)n[nH]2)cc(OC)c1 (centres undefined) + C=CC(=O)Nc1cc(Nc2nccc(-c3cn(C)c4ccccc34)n2)c(OC)cc1N(C)CCN(C)C [osimertinib],area under confluence curve,"[1]; dosing schedule: sequential, osimertinib-only DTP control AUC in same experiment: 12533, DMSO control AUC in same experiment: 14522",3690
same,area under confluence curve,"[1]; dosing schedule: upfront, osimertinib-only DTP control AUC in same experiment: 18969, DMSO control AUC in same experiment: 14522",17800
same,area under confluence curve,"[2]; dosing schedule: sequential, osimertinib-only DTP control AUC in same experiment: 20224, DMSO control AUC in same experiment: 29252",10100
same,area under confluence curve,"[2]; dosing schedule: upfront, osimertinib-only DTP control AUC in same experiment: 43517, DMSO control AUC in same experiment: 29252",18500
same,area under confluence curve,"[3]; dosing schedule: sequential, osimertinib-only DTP control AUC in same experiment: 9121, DMSO control AUC in same experiment: 11459",9140
same,area under confluence curve,"[3]; dosing schedule: upfront, osimertinib-only DTP control AUC in same experiment: 12748, DMSO control AUC in same experiment: 11459",11800
same,area under confluence curve,"[4]; dosing schedule: sequential, osimertinib-only DTP control AUC in same experiment: 22375, DMSO control AUC in same experiment: 16794",14900
same,area under confluence curve,"[4]; dosing schedule: upfront, osimertinib-only DTP control AUC in same experiment: 24440, DMSO control AUC in same experiment: 16794",8920
same,area under confluence curve,"[5]; dosing schedule: sequential, osimertinib-only DTP control AUC in same experiment: 5666, DMSO control AUC in same experiment: 43928",3350
same,area under confluence curve,"[5]; dosing schedule: upfront, osimertinib-only DTP control AUC in same experiment: 19044, DMSO control AUC in same experiment: 43928",7760
same,area under confluence curve,"[6]; dosing schedule: sequential, osimertinib-only DTP control AUC in same experiment: 7374, DMSO control AUC in same experiment: 23373",2610
same,area under confluence curve,"[6]; dosing schedule: upfront, osimertinib-only DTP control AUC in same experiment: 15065, DMSO control AUC in same experiment: 23373",11500
O=C(CCCCCCC(=O)Nc1ccccc1)NO [Vorinostat] + C=CC(=O)Nc1cc(Nc2nccc(-c3cn(C)c4ccccc34)n2)c(OC)cc1N(C)CCN(C)C [osimertinib],area under confluence curve,"[7]; test compound dose 1000 nM, dosing schedule: sequential, osimertinib-only DTP control AUC in same experiment: 12065, DMSO control AUC in same experiment: 48219",7830
same,area under confluence curve,"[7]; test compound dose 1000 nM, dosing schedule: sequential, osimertinib-only DTP control AUC in same experiment: 14002, DMSO control AUC in same experiment: 31239",6670
same,area under confluence curve,"[7]; test compound dose 1000 nM, dosing schedule: upfront, osimertinib-only DTP control AUC in same experiment: 22175, DMSO control AUC in same experiment: 31239",7410
same,area under confluence curve,"[7]; test compound dose 1000 nM, dosing schedule: upfront, osimertinib-only DTP control AUC in same experiment: 22645, DMSO control AUC in same experiment: 48219",10400
Cc1nc(Nc2n[nH]c3c2CN(C(=O)N[C@H](CN(C)C)c2ccccc2)C3(C)C)c2sccc2n1 + C=CC(=O)Nc1cc(Nc2nccc(-c3cn(C)c4ccccc34)n2)c(OC)cc1N(C)CCN(C)C [osimertinib],area under confluence curve,"[7]; test compound dose 100 nM, dosing schedule: sequential, osimertinib-only DTP control AUC in same experiment: 14258, DMSO control AUC in same experiment: 20347",3500
same,area under confluence curve,"[7]; test compound dose 100 nM, dosing schedule: upfront, osimertinib-only DTP control AUC in same experiment: 21499, DMSO control AUC in same experiment: 20347",12300
